Screens as filed in PubChem BioAssay.
Rows were chosen to be rich in hits. Some 9.4% of all compounds tested hit in one or more screens of this group.
Rab9 prom act: qHTS Assay for Rab9 Promoter Activators; Huh7 Rab9 promoter-luciferase reporter, luminescence, 24 h; Potency, µM (titrated, usually from 9.22 µM), inactives show at the highest dose activation, negative = inhibition, actives largely listed as activators; 320,000 compounds, 2.8% hits; further: % of control where 0% means no effect; nearly all actives have a fitted effect of over 60% in size
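Luminescence from Amplite-detected luciferase (10 minutes, ambient) reports Rab9 promoter activation. Before that, stable Rab9-luciferase Huh7 cells (1500/well, reduced-serum OP-MEM I plus 10% FBS) were exposed to compound for 24 hours at 37C.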
FLuc counter: qHTS profiling assay for firefly luciferase inhibitor/activator using purifed enzyme and Km concentrations of substrates (counterscreen for miR-21 project). Luciferin 4-monooxygenase (Photinus pyralis), P08659. purified FLuc, Km substrates, luminescence inhibition. Potency, µM (titrated, usually from 57.5 µM), for inactives: at the top dose activity change, negative = inhibition, most hits filed as inhibitors. 360,000 compounds, 6.9% hits. AID 588342, 2011;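 further: plate controls were vehicle for no effect and reference inhibitor for full effect; nearly all actives have a fitted effect of over 55% in size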
Target sequence (P08659 whole entry, looked up): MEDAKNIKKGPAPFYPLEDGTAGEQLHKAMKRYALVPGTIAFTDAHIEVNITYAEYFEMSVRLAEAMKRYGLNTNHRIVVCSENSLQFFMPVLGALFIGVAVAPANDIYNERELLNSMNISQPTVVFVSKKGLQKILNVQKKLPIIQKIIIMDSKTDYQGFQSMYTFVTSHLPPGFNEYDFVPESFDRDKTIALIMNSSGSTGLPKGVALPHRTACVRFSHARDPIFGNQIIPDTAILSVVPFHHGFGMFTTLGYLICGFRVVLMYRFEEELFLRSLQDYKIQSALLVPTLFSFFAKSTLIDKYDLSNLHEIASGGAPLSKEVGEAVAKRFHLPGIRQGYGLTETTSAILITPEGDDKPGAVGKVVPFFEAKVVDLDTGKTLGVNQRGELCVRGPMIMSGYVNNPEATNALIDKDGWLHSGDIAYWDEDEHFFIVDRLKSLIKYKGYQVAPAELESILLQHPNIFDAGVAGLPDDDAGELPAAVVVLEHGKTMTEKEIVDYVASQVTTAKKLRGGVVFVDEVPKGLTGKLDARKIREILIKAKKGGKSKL
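Biochemical qHTS of compounds, final roughly 60 µM downward over six points, against 10 nM purified firefly luciferase using Km concentrations of substrates (10 uM D-luciferin, 10 uM ATP) in Tris acetate pH 7.5 buffer; luminescence output.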
ELG1 repair inh: qHTS screen for small molecules that inhibit ELG1-dependent DNA repair in human embryonic kidney (HEK293T) cells expressing luciferase-tagged ELG1; HEK293T ELG1-luciferase reporter, luminescence, 16 h; DNA damage induced by 5-fluorouridine; Potency, µM (highest dose often 46.1 µM), for inactives: at the top dose activity change, negative = inhibition, hits mostly inhibitors; 330,000 compounds, 2.3% hits; further: on the % scale 0 is the no-effect control and ±100 the full control effect; nearly all actives have a fitted effect of over 55% in size
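Quantitative HTS, concentration-response format. 2,000 cells/well co-treated with 5-fluorouridine and compound, 16 hr in 5% CO2 at 37 °C; ONE-Glo luminescence read after 30 min.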
SMN2 splice up: qHTS Assay for Enhancers of SMN2 Splice Variant Expression | HEK293 SMN2-luciferase splicing reporter, luminescence, 30-36 h | 210,000 compounds, 2.8% hits | Potency, µM (highest dose often 46.1 µM), inactives show at the top dose activity change, positive = activation, hits mostly activators | AID 1458, 2008; further: % of control where 0% means no effect; nearly all actives have a fitted effect of over 55% in size
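HEK293 cells carry an SMN2 minigene-luciferase reporter in which exon 7 inclusion puts luciferase in frame. Cells were seeded at 2000 cells/well, attached for 10-12 hours, then exposed to compounds for 30-36 hours at 37C before ONE-Glo luminescence.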
NPC1 promoter act: qHTS Assay for NPC1 Promoter Activators; Huh7 NPC1 promoter luciferase reporter, 24 h; Potency, µM (highest dose often 9.22 µM), for the others: at the highest dose activation, hits mostly activators; 320,000 compounds, 2.4% hits; AID 485313, 2010; further: % of control where 0% means no effect; nearly all actives have a fitted effect of over 60% in size
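Luciferase expression driven by the NPC1 promoter was measured in stably transfected Huh7 cells after a 24 h compound incubation, using a luciferase reagent and a luminescence read.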
ELG1 genotox: qHTS screen for small molecules that induce genotoxicity in human embryonic kidney (HEK293T) cells expressing luciferase-tagged ELG1; HEK293T ELG1-luciferase reporter, luminescence, 16 h; Potency, µM (doses to about 46 µM), inactives show at the highest dose activity change, positive = activation, most hits filed as activators; 330,000 compounds, 1.3% hits; AID 504466, 2011; further: % of control where 0% means no effect; nearly all actives have a fitted effect of over 60% in size
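DMSO vehicle served as control against compound-treated ELG1-luciferase HEK293T cells; exposure lasted 16 hr at 37 °C and 5% CO2, followed by ONE-Glo luminescence detection after 30 min.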
* marks the source's active call; other numbers are inactive results; ? = inconclusive; . = no result given; [ ] = remark or other dose. The call rests on the fitted dose curve; in most records, active means well fitted curve in the direction sought with a large enough effect; inconclusive means small, poorly fitted or top-dose-only effect, or another doubt; inactive means no such curve, though single readings can be large; an effect the other way counts as inactive or inconclusive. Potency means the concentration at half of the fitted maximal effect.

SMILES	Rab9 prom act	FLuc counter	ELG1 repair inh	SMN2 splice up	NPC1 promoter act	ELG1 genotox
CC1CCc2c(sc3ncn(CCO)c(=O)c23)C1 (centres undefined)	2.51µM*	16.9µM*	?	12.6µM*	?	20.6µM*
Cc1cc(C)c2oc(C(=O)Nc3c(C)n(C)n(-c4ccccc4)c3=O)cc(=O)c2c1	.	-1.3%	.	-4.0%	.	.
C#CCn1c(=NC(=O)c2ccc3c(c2)OCCO3)sc2cc(OC)c(OC)cc21	.	-1.2%	.	.	.	.
O=C(Cn1nnc2ccccc21)Nc1ccc([N+](=O)[O-])cc1	-0.6%	0.9%	8.3%	.	-2.4%	1.9%
CC(C)Cn1c(N)c(C(=O)COC(=O)/C=C/c2ccccc2)c(=O)n(C)c1=O	-16.6%	-1.1%	?	.	-2.2%	-7.7%
CCCOc1ccc(CNC(=O)C2CCCN(c3nc4c(C)cc(C)cc4s3)C2)cc1 (centres undefined)	.	0.0%	.	3.1%	.	.
COc1ccc(/C=C2\SC(=O)N(CCC(=O)N3CCCCC3CCO)C2=O)cc1 (centres undefined)	-1.3%	9.53µM*	2.5%	.	-3.5%	-2.4%
C/C(=C\CO)CCO	.	.	.	7.1%	.	.
Cc1ccc(C)c(NC(=O)Cn2cc(S(=O)(=O)N3CCCC3)c(S(=O)(=O)N3CCCC3)c2)c1	.	-1.6%	.	.	.	.
Cc1ccc(S(=O)(=O)NC(CC(C)C)C(=O)NCC(c2ccco2)N2CCCCC2)cc1 (centres undefined)	1.2%	19µM*	?	.	0.1%	?
COc1cccc(Nc2nc(-c3ccccc3)nc3ccccc23)c1	-0.5%[1.84 µM]	-14.4%	?	.	-4.7%	-8.7%
CC(=O)NCCOc1ccc(C(=O)O)cc1	-8.1%	-2.6%	4.9%	-2.0%	-11.2%	-0.2%
N[C@@H](CCCC(=O)O)C(=O)O	6.2%[46.1 µM]	.	.	4.6%	2.7%[46.1 µM]	.
CC[C@H](C)C(C(=O)N1CCN(C(=O)OC(C)(C)C)CC1)n1cc(C(CC(C)C)NC(=O)OC(C)(C)C)nn1 (some centres undefined)	11.1%	-0.2%	?	.	3.2%	-7.5%
FC(F)Oc1ccc(C2N=C(c3ccccc3)NO2)cc1 (centres undefined)	1.58µM*	4.78µM*	?	.	2.82µM*	?
CCOC(=O)c1ccc(NS(=O)(=O)c2ccc(Br)s2)cc1	.	?	.	-10.6%	.	.
Cc1cc(=O)c2c(O)c3c(O)cc(O)c4c5c(O)cc(O)c6c(O)c7c(=O)cc(C)c8c1c2c(c34)c(c65)c78	.	.	.	-80.4%	.	.
CCOC(=O)c1sc(NC(=O)C2CC2)cc1C	19.1%	?	7.9%	5.2%	7.7%	6.2%
O=C(/C=C\Nc1cccc(F)c1)c1ccc2c(c1)OCO2	?	0.12µM*	?	.	0.316µM*	0.146µM*
CCOC(=O)c1c(C)[nH]c(C(=O)COC(=O)[C@H](C)NC(=O)c2ccccc2Cl)c1C	29.1%	21.3µM*	?	18.7%	12.0%	?
Cc1ccc(OCC(=O)N/N=C/C=C/c2ccco2)cc1	-4.9%	19µM*	2.5%	-0.6%	-2.2%	-0.5%
O=C(NCCOc1ccccc1F)c1ccc2c(=O)n3c(nc2c1)CCC3	2.24µM*	6.01µM*	?	.	2.82µM*	?
O=C(NCc1ccco1)c1ccccc1SCC(=O)N1CCCC1	2.3%	.	7.9%	.	-0.3%	3.3%
COc1ccc(C(=O)NCc2ccc(-c3nc4ccccc4s3)cc2)cc1	21.7%	2.39µM*	?	-6.1%	24.2%	-0.7%
CC(C)(C)c1ccc(C(=O)NCc2nnc(SCC(=O)NC3CCCCC3)o2)cc1	6.6%[1.84 µM]	19µM*	-6.2%	.	2.2%	3.6%
SMILES	Rab9 prom act	FLuc counter	ELG1 repair inh	SMN2 splice up	NPC1 promoter act	ELG1 genotox
CN(C)CCCNc1cc(C(C)(C)C)nc2c(-c3ccc(Cl)cc3)cnn12	-2.4%	?	?	.	0.3%	8.2%
COc1ccccc1NC(=O)c1cn(C)c(=O)c2cc(OC)c(OC)cc12	3.9%	0.9%	?	-4.9%	-2.7%	-4.0%
COc1ccc(N2CCN(C(CNC(=O)C(=O)NCCc3ccccc3)c3cccnc3)CC2)cc1 (centres undefined)	.	-15.3%	.	.	.	.
Cc1ccc(S(=O)(=O)N2CCCCC2)cc1NC(=O)c1ccc2ccccc2n1	12.9%	26.9µM*	10.1%	11.4%	9.5%	-0.4%
COc1ccc(-n2c(C)cc(/C=C3\SC(=S)N(Cc4ccco4)C3=O)c2C)cc1	?	?	?	0.8%[1.84 µM]	17.8%	2.5%
CC(=O)N1CCC[C@@]2(CCN(C(c3ccccc3)c3ccccc3)C2)C1	.	.	.	1.6%	.	.
Cc1ccc2c(c1)N(C(=O)N1CCC(C(=O)NCCC3=CCCCC3)CC1)CC(C)O2 (centres undefined)	.	-19.0%	.	.	.	.
Cc1cc(N/N=C/c2ccc(Cl)cc2)nc(NCc2ccccc2)n1	-0.8%	15.1µM*	-16.8%	-30.0%	-2.6%	-3.0%
CCOc1ccc(C(=O)NCC(=O)OCc2c(F)cccc2Cl)cc1	-1.1%	?	0.7%	-1.5%	-0.5%	0.5%
CN1CCC[C@@H]1c1cccnc1.O=C(O)c1ccccc1O.O=C([OH2+])c1ccccc1O.O=C([OH2+])c1ccccc1O.O=C([OH2+])c1ccccc1O.[Cu]	.	.	.	-18.9%[9.22 µM]	.	.
COc1cccc(C2=CC(c3cccs3)n3nnnc3N2)c1 (centres undefined)	-4.5%	3.0%	0.6%	13.9%	-20.5%	16.4µM*
CC(C)c1ccc(NC(=O)c2ccccc2NC(=O)C2CC=CCC2C(=O)O)cc1 (centres undefined)	14.7%	26.9µM*	?	.	15.2%	?
CN(C)c1ccc(/C=N/NC(=O)c2cccc(N3CCCC3=O)c2)cc1	15.2%	10.7µM*	?	3.8%	4.1%	9.3%
C/C(=N\[N+](C)(C)C)c1ccc(C)c(C)c1	.	.	.	-15.7%[9.22 µM]	.	.
CN1C(=O)c2ccccc2Sc2ccc(NC(=O)N3CCN(c4ccccc4F)CC3)cc21	.	-2.4%	.	.	.	.
Cc1ccc(NC2=Nc3ccccc3CC2)cc1	0.398µM*	1.9µM*	?	11.9%	0.398µM*	0.731µM*
